# Compound activity (PubChem)
# MBD2 inh: inhibitors of human MBD2 binding to methylated oligonucleotide | TR-FRET | inhibition, % at 4.4 µM | Q9UBB5 | AID 686964 | 0.31% of 370,000 active; in the data active = inhibition above about 13%
# PLC-gamma1 inh: PLC-gamma1 (human) inhibition, primary screen; purified PLC-gamma1, fluorogenic substrate, fluorescence; inhibition, % at 12.2 µM; 0.84% of 370,000 active; AID 720700; in the data active = inhibition above about 9.5%
# Target sequence (P19174 whole entry, looked up): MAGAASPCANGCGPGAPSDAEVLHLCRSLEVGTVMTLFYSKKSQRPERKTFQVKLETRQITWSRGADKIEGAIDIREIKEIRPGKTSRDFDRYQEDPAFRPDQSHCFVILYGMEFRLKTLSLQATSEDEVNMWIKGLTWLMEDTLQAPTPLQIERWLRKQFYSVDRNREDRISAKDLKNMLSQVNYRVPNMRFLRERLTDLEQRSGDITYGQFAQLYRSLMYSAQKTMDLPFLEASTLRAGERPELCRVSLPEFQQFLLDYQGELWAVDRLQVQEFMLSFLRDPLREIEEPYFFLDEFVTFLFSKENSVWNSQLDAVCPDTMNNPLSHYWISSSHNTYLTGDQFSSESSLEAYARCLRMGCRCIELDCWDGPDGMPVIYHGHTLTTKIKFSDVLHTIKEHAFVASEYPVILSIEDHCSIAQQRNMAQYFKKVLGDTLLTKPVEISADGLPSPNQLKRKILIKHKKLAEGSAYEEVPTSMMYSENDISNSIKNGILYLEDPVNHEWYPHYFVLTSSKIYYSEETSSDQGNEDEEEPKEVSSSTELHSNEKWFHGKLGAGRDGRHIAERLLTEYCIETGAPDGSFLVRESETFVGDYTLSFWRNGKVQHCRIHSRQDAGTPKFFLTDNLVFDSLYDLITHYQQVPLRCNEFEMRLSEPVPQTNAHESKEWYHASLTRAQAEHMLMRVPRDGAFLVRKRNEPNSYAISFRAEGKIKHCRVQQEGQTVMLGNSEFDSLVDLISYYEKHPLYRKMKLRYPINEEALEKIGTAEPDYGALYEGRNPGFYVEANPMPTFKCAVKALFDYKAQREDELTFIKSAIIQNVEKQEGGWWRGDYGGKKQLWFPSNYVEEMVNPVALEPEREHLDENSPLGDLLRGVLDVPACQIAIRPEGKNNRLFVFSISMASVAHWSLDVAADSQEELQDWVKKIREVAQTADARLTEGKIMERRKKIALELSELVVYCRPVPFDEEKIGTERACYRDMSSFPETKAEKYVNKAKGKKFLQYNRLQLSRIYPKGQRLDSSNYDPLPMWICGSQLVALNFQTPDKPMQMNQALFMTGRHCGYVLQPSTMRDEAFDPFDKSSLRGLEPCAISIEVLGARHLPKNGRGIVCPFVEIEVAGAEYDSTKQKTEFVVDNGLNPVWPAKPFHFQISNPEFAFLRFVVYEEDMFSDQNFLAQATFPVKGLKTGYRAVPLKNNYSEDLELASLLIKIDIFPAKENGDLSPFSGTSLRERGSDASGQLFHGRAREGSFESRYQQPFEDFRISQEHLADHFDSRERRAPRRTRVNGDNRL
# LEDGF integ inh: blocks HIV-1 LEDGF/p75-dependent DNA integration; TR-FRET IN-LEDGF/p75 DNA integration, Eu/Cy5; inhibition, % at 3.7 µM; AID 743269; 0.64% of 370,000 active;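 active = inhibition above the screen-wide mean plus 3 SD, cut at about 13% in these data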;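 also: signal is the Cy5 over europium emission ratio at 671 and 618 nm; 0% = plate median of compound wells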
# PLCb3 inh: inhibitors of human phospholipase C beta3 | Q01970 | Purified PLC-beta3, fluorogenic substrate, fluorescence | inhibition, % at 12.2 µM | 0.18% of 370,000 active | AID 720704;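 also: 0% = median of compound wells on plate and 100% = full blocker control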
# UHRF1 MBD2 ctr: UHRF1 methyl-DNA binding inhibition; Q96T88; inhibition, % at 4.4 µM; UHRF1 binding to methylated oligo, TR-FRET; AID 687016; 0.75% of 370,000 active; in the data active = inhibition above about 21%;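 also: UHRF1 SRA domain binding a hemimethylated CpG hairpin DNA probe; 0% = median of test compound wells and 100% = reference inhibitor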
# PLCg1 ctr: PLC-gamma1 inhibition, counter-screen for PLC-beta3 hits | shares compounds with PLC-gamma1 inh | purified PLC-gamma1, fluorogenic substrate, fluorescence | inhibition, % at 12.3 µM | 3.1% of 3,300 active | AID 743258; in the data active = inhibition above about 9.5%
# PLCb3 confirm: human PLC-beta3 inhibition, confirmation. shares compounds with PLC-gamma1 inh. purified PLC-beta3, fluorogenic substrate fluorescence. inhibition, % at 12.3 µM. 1% of 3,300 active
# Starred values were filed as active, the others as inactive; / = no result shown. In the library only some 2.4% were active in any assay of this set; here they are far more common. Rule as the data show it, unless noted: active = inhibition above about 11%; inactive = the rest.
SMILES,MBD2 inh,PLC-gamma1 inh,LEDGF integ inh,PLCb3 inh,UHRF1 MBD2 ctr,PLCg1 ctr,PLCb3 confirm
CC(=O)OC(C(=O)Nc1nccs1)c1ccccc1 (stereo not drawn),2,13*,2,-2,5,7,0
CC(NC(=O)COc1ccccc1-c1ccccc1)c1ccccc1 (stereo not drawn),-9,3,6,0,4,/,/
O=C(NNC(=O)C12CC3CC(CC(C3)C1)C2)c1ccccn1,4,-1,-2,0,1,/,/
O=C(NC1CCCCN(Cc2cccc(F)c2)C1=O)c1cccc(C(F)(F)F)c1 (stereo not drawn),5,0,3,0,2,/,/
COc1ccc(OC)c(S(=O)(=O)n2c(CN3CCOCC3)nc3ccccc32)c1,1,0,0,-2,19,/,/
CCn1c(CNc2ccc(C)cc2)nnc1SCC(N)=O,0,9.7*,-3,5,4,-3,0
COc1ccc(-n2c(N)c(Br)c(=O)[nH]c2=O)cc1,-7,11*,4,-75,-3,-5,-5
Cc1cc(Nc2ccccc2Cl)c2ccccc2n1,-2,1,-2,-5,-1,/,/
CCOC(=O)C1CCN(Cc2cnc(Oc3ccc(OC)cc3)s2)CC1,-2,5,2,11*,3,-5,-1
CCC1S/C(=N/N=C/c2cccs2)NC1=O (stereo not drawn),1,15*,-4,2,0,3,-2
CCOc1ccc(N=Cc2ccccc2O)cc1,-2,-2,-3,-2,-1,/,/
COc1ccc(C2=NOC(Cn3nc(-c4ccccc4)cc3C(=O)NCc3cccc(Br)c3)C2)cc1 (stereo not drawn),-1,-21,-1,16*,4,-2,-1
CC1Cc2ccccc2N1C(=O)CN1CCN(Cc2ccccc2)CC1 (stereo not drawn),-3,9.8*,4,1,4,-4,-1
CC(C)C1S/C(=N/N=C/c2cccs2)NC1=O (stereo not drawn),-7,13*,3,11,2,-2,-3
CN(C)c1ccc(/C=N\NC(=O)c2cccc(S(=O)(=O)N(C)C)c2)cc1,-1,-103,1,-152,-1,/,/
COc1ccc2c(c1)CCCN2C(=O)C1CCCN(S(=O)(=O)c2ccc(Cl)s2)C1 (stereo not drawn),-6,-2,2,-5,-4,/,/
S=C(NC1CCCCC1)N1CCc2ccccc2C1,2,9.9*,2,3,4,-6,-1
O=C(NCCc1ccccc1Cl)[C@@H]1CCCN1C(=O)[C@@H](NC(=O)N1CCOCC1)C1CCCCC1,-5,5,-2,-1,0,/,/
O=C(NNC(=O)C12CC3CC(CC(C3)C1)C2)c1cnccn1,-2,11*,3,4,3,-5,0
Cc1cccc(NC(=O)N2CCCC2C(=O)NCc2cccs2)c1 (stereo not drawn),-2,12*,1,5,3,-4,1
O=C(NC1CCCCN(Cc2cccc(C(F)(F)F)c2)C1=O)c1ccc(Cl)c(Cl)c1 (stereo not drawn),4,-1,-1,-3,-3,/,/
CC1CCc2cc(F)ccc2N1C(=O)CSc1nnc2c3ccccc3n(C)c2n1 (stereo not drawn),-2,9.7*,1,2,-2,-10,-3
COC(C(=O)NNS(=O)(=O)c1ccc([N+](=O)[O-])cc1)c1ccccc1 (stereo not drawn),-5,12*,2,7,6,-5,-1
C#CCN(C)CC/C=C1\c2ccccc2CSc2ccccc21,0,10*,5,10,5,-1,0
COC(=O)[C@H]1C[C@@]2(C#N)c3ccccc3N(C(=O)OC(C)(C)C)[C@H]2N1C(=O)OC(C)(C)C,-7,0,7,2,-2,/,/
SMILES,MBD2 inh,PLC-gamma1 inh,LEDGF integ inh,PLCb3 inh,UHRF1 MBD2 ctr,PLCg1 ctr,PLCb3 confirm
Cc1ccc(NCc2nnc(SCC(=O)O)n2-c2ccc(C)cc2)cc1,3,-1,-1,2,8,/,/
O=C(O)/C=C\C(=O)NCc1ccccc1,4,0,2,1,0,/,/
O=[N+]([O-])c1cccc(-c2nc(NCc3ccccc3)c3ccccc3n2)c1,1,2,2,1,2,/,/
COC(=O)c1cn(-c2ccc3c(c2)[C@@]2(CC(=O)N(C)C2c2ccccc2)C(=O)N3CC(C)C)nn1 (stereo partly drawn),-1,0,3,0,2,/,/
O=S(=O)(Nc1ccc2c(c1)CCC2)c1cccs1,-7,0,-1,-2,1,/,/
CNc1nc(C)nc(N/N=C/c2ccccc2)n1,1,11*,5,7,7,-2,-3
O=S(=O)(N[C@@H]1CCCC[C@@H]1N1CCOCC1)c1ccc(Cl)cc1,2,-3,0,0,-2,/,/
CC(C)(CN1CCCC1)NS(=O)(=O)c1ccc(Cl)cc1,-4,0,2,-4,1,/,/
O=c1[nH]c(-c2ccccn2)nc(C(F)(F)F)c1Br,-4,11*,6,1,-1,-5,-3
Cc1cc(C(=O)N/N=C/c2ccc(O)c([N+](=O)[O-])c2)n[nH]1,-7,10*,1,5,-4,-1,5
CC1Cc2ccccc2N1C(=O)Cn1cc([N+](=O)[O-])cn1 (stereo not drawn),0,4,3,13*,0,8,2
Cc1ccc(O)c(C(=O)c2cnc3c(c2)COc2ccccc2-3)c1,2,14*,-1,-5,2,-15,-11
O=C(N/C=N/O)C1=NOC(CNc2ncc(C(F)(F)F)cc2Cl)C1 (stereo not drawn),-3,10*,-1,8,-1,-7,-5
COc1ccc(Cn2cc(CN3[C@@H](Cc4ccccc4)COc4cc(Br)ccc4S3(=O)=O)nn2)cc1,4,0,-5,-4,-1,/,/
CCCCNC(=O)C[C@H]1C[C@@]2(C(=O)OC)C(=C[C@H](C(C)C)O[C@@H]2C2CC2)N(Cc2ccc(Cl)cc2Cl)C1=O,1,-2,-3,3,-2,/,/
COc1ccc([N+](=O)[O-])cc1NC(=O)c1cn(-c2ccc(C)c(C)c2)c(=O)c2ccccc12,2,11*,2,6,7,-4,-2
CS(=O)(=O)N(Cc1ccc(C(=O)NC2CCCC2)cc1)c1ccccc1,1,13*,6,1,5,-6,-14
COCc1[nH][nH]c(=O)c1C=Nc1ccc(OC(F)(F)F)cc1,-1,2,3,11*,-1,-4,0
